From PubChem BioAssay
Pf growth 48h – inhibits P. falciparum growth in the first generation, 48 h; P. falciparum luciferase growth in erythrocytes, 48 h; Potency, µM (doses to about 28.7 µM), for inactives: top-dose activity change, negative = inhibition, usual class: inhibitors; 310,000 compounds, 5.9% hits; note: % is set by controls: 0 for no effect and ±100 for the full control effect
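Growth was read as firefly luciferase luminescence after a 48 h, 37 C, 5% CO2 exposure of compounds to reporter-bearing P. falciparum cultures (0.1% parasitemia, 2% hematocrit final) in Albumax-supplemented RPMI 1640.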
Pf growth 96h – P. falciparum growth inhibition at 96 hours; P. falciparum luciferase reporter growth, 96 h; 320,000 compounds, 6.9% hits; Potency, µM (titrated, usually from 28.7 µM), inactives show at the top dose activity change, negative = inhibition, most hits filed as inhibitors; AID 504834; note: % is set by controls: 0 for no effect and ±100 for the full control effect
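Delayed-death screen, second-generation endpoint: infected erythrocytes, 2% hematocrit, 0.05% parasitemia final; 96 hours at 37 C, 5% CO2; luciferase detection reagent; luminescence decrease equals reduced growth.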
AmpC detergent – inhibitors of E. coli AmpC beta-lactamase with detergent | AmpC hydrolysis of nitrocefin, absorbance 480 nm, 0.01% Triton | Potency, µM (titrated, usually from 114 µM), inactives show top-dose activity change, negative = inhibition, usual class: inhibitors | 370,000 compounds, 0.041% hits;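 note: 0% = no-compound wells and -100% = no-enzyme wells; nearly all actives have a fitted effect of over 25% in size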
Target sequence (P00811 whole entry, looked up): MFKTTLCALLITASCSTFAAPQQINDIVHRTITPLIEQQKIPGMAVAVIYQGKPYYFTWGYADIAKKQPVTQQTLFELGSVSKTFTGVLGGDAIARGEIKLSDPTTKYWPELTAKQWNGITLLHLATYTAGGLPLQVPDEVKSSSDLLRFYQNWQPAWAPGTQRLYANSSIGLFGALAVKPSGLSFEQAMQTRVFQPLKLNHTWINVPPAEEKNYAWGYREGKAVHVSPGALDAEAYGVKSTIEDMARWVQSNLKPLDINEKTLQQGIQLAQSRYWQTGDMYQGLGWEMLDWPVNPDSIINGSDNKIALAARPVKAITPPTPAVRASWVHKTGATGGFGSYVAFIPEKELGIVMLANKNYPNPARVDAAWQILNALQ
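AmpC (5.3 nM in the dispensed reagent) in 20 mM phosphate pH 7.0 with 0.01% (detergent screen) or 0.0001% Triton X-100 was preincubated with compounds for 15 min at room temperature. Nitrocefin was then added from an 800 uM solution, and hydrolysis was followed at 480 nm.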
AmpC no deterg – AmpC beta-lactamase inhibition without detergent | P00811 | AmpC nitrocefin hydrolysis, absorbance 480 nm, 0.0001% Triton | Potency, µM (highest dose often 57.1 µM), for inactives: top-dose activity change, negative = inhibition, usual class: inhibitors | 330,000 compounds, 0.52% hits | AID 485341;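 note: plate controls were no compound for no effect and no enzyme for full effect; nearly all actives have a fitted effect of over 20% in size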
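AmpC (5.3 nM in the dispensed reagent) in 20 mM phosphate pH 7.0 with 0.01% (detergent screen) or 0.0001% Triton X-100 was preincubated with compounds for 15 min at room temperature. Nitrocefin was then added from an 800 uM solution, and hydrolysis was followed at 480 nm.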
Sm TGR inh – S. mansoni TGR enzyme inhibition. Q962Y6. purified TGR, DTNB reduction, TNB absorbance 405 nm. Potency, µM (highest dose often 114 µM), inactives show at the highest dose activity change, negative = inhibition, most hits filed as inhibitors. 360,000 compounds, 3% hits; note: % is set by controls: 0 for no effect and ±100 for the full control effect; nearly all actives have a fitted effect of over 60% in size
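Kinetic colorimetric format: TGR-catalysed, NADPH-driven DTNB reduction monitored via TNB absorbance. Enzyme dispensed at 20 nM; compound exposure 15 min at room temperature before reaction start.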
SARS PLpro yeast – blocks SARS-CoV papain-like protease in a yeast assay. S. cerevisiae expressing SARS-CoV PLpro, growth rescue. Potency, µM (series often up to 32.9 µM), inactives show at the top dose activity, positive = growth rescue, hits mostly activators. 330,000 compounds, 0.19% hits; calls by dose curve; note: 0% is about no effect; nearly all actives have a fitted effect of over 55% in size
* = called active by the depositor; u = inconclusive; x = no result shown. Hits are enriched below; roughly 12% of the tested compounds scored in any of these assays. Unless noted, calls come from the whole dose curve; as a rule, active = well fitted curve in the direction sought with a large enough effect; inconclusive = small, poorly fitted or top-dose-only effect, or another doubt; inactive = no such curve, though single readings can be large; an effect the other way counts as inactive or inconclusive. Potency is the fitted concentration of half-maximal effect.

SMILES	Pf growth 48h	Pf growth 96h	AmpC detergent	AmpC no deterg	Sm TGR inh	SARS PLpro yeast
CC1=Nc2ccccc2N=C(NC(=O)CN2CCN(c3ccc(F)cc3)CC2)C1c1ccccc1 (stereo not drawn)	u	u	8.1%	80.0%	-20.3%	-0.8%
CC(C)c1ccc(NC2CCCN(C(=O)CCc3cnn(C)c3)C2)cc1 (stereo not drawn)	1.1%	7.38µM*	4.0%	64.3%	-17.0%	-0.1%
C=CCn1c(SCC(=O)Nc2ccc(S(N)(=O)=O)cc2)nnc1-c1cnccn1	6.4%	u	0.7%	-6.3%	-0.5%	6.5%
COC(=O)c1cc(S(=O)(=O)N2CCN(c3cccc(OC)c3)CC2)cn1C	11.3%	-3.3%	4.4%	10.3%	-13.9%	-3.6%
COc1ccc(OCC(=O)Nc2ccc(N3CCN(C(=O)c4ccccc4)CC3)c(Cl)c2)cc1	8.28µM*	-78.3%	4.6%	-7.7%	-8.3%	9.0%
COc1cc(OC)c(OC)cc1/C=N/Nc1ncnc2c1[nH]c1ccccc12	u	-19.1%	-13.3%	-5.2%	-1.5%	27.1%
COc1ccc(C2=NOC(Cn3nc(C(=O)NCC4CC4)cc3-c3ccccc3)C2)cc1 (stereo not drawn)	u	9.28µM*	u	6.3%	-2.6%	-4.1%
CCOc1ccc(S(=O)(=O)NCCC(=O)NCCc2ccc(OCC)c(OCC)c2)cc1	-26.5%	u	2.8%	u	3.16µM*	3.7%
C=CCn1c(=O)c2c(nc3n2CCCN3Cc2ccccc2)n(C)c1=O	u	-25.1%	-14.7%	57.6%	5.0%	-9.1%
Clc1cccc(C(c2ccc3nc[nH]c3c2)n2ccnc2)c1 (stereo not drawn)	13.5µM*	5.36µM*	x	x	x	x
O=C(CSc1nnc(C2CC2)n1-c1ccccc1)NCCc1ccccc1	x	u	u	11.2%	2.7%	4.7%
O=C(CNC1CCCCCC1)c1cccs1	0.6%	-19.3%	-14.5%	-14.4%	1.3%	-17.8%
COc1ccc(NC(=O)c2cc3c(Cl)nc4ccccc4c3s2)cc1OC	2.08µM*	-1.8%	-9.3%	-25.2%	-26.8%	26.6%
COc1ccc2c(c1)c(/C=N/Nc1nc3ccccc3[nH]1)c(C)n2C	1.47µM*	1.65µM*	-4.4%	-14.2%	3.9%	-0.3%
O=C(Cn1c(=O)n(-c2ccccc2Cl)c(=O)c2sc3ccccc3c21)NC1CCCC1	x	x	-2.4%	x	1.4%	x
CCN(C(=O)CC(C)C)c1nnc(Cn2nnc3ccccc32)s1	-16.6%	34.3%	1.4%	19.7%	-0.7%	-1.1%
CC(=O)NCc1c(Cl)cccc1-n1cccc1	-5.4%	-12.7%	1.1%	-8.9%	-10.5%	10µM*
CN(CCO)c1cc(N2CCC3(CC2)OCCO3)c2nonc2c1[N+](=O)[O-]	4.1%	u	-8.1%	-19.9%	28.2µM*	3.2%
CCN(CC)S(=O)(=O)c1cccc(NC(=O)Nc2cccc(C(F)(F)F)c2)c1	x	4.15µM*	u	-51.4%	-2.0%	-1.5%
Cc1cccc(NN=C2c3ccccc3-c3ccccc32)c1	6.0%	82.8%	4.1%	-31.9%	-5.7%	-6.7%
CCOc1ccc(-c2cc(OC(=O)c3ccccc3)c3c(C)oc(C)c3c(=O)c2)cc1	x	x	14.6%	x	50.1µM*	x
CCCOC(=O)Oc1ccc2c(=O)c(Oc3cc(C)cc(C)c3)coc2c1	27.0%	u	-12.9%	-29.8%	3.5%	-24.3%
CCC(Cc1ccccc1)NC(=O)c1cc(S(=O)(=O)N2CCCCC2)c[nH]1 (stereo not drawn)	-19.1%	2.94µM*	-17.8%	-43.4%	-3.3%	9.5%
CSCC(=O)NCC1(N(C)Cc2ccccc2)Cc2ccccc2C1	-6.5%	-10.6%	-5.2%	24.6%	8.6%	2.8%
COc1ccc(CC(=O)NCc2nc3cccnc3n2Cc2ccc(C)cc2)cc1OC	x	x	-5.8%	x	0.5%	x
SMILES	Pf growth 48h	Pf growth 96h	AmpC detergent	AmpC no deterg	Sm TGR inh	SARS PLpro yeast
Cc1ccccc1OCC(O)Cn1c(SC(C)C)nc2c1c(=O)[nH]c(=O)n2C (stereo not drawn)	u	10.4µM*	-11.0%	37.4%	5.9%	5.6%
COc1ccccc1Nc1nn2c(=O)c3ccc(C(=O)NCCc4ccccc4)cc3nc2s1	x	x	21.2%	x	1.3%	x
Cn1cccc1Cc1nnc(SCC(=O)Nc2ccc3c(c2)OCCO3)n1-c1ccc(F)cc1	-3.6%	6.5%	-13.2%	26.3%	u	20.9%
COc1cc(OC)cc(N(C(=O)C2COc3ccccc3O2)C(C(=O)NC2CCCCC2)c2ccc(O)cc2)c1 (stereo not drawn)	13.1µM*	7.38µM*	-5.0%	-19.9%	-7.0%	2.6%
O=S1(=O)c2cccc3cccc(c23)N1CCCN1CCN(c2ccc(F)cc2)CC1	-15.1%	-25.5%	x	x	x	x
O=C(c1ccc(Cl)cc1)N1CCCC(C(=O)N2CCCCC2)C1 (stereo not drawn)	7.0%	33.4%	u	0.6%	3.8%	17.3%
CN(C)CCCn1c(-c2ccccc2)nc(=S)c2c1CCCC2	-1.9%	8.6%	-0.9%	-18.9%	44.7µM*	0.7%
N=c1c(C(=O)NC2CCCC2)cc2c(=O)n3ccccc3nc2n1CC1CCCO1 (stereo not drawn)	13.1µM*	u	-0.2%	-25.4%	3.0%	1.7%
CSc1cccc(NC(=O)Cc2ccccc2[N+](=O)[O-])c1	32.7%	-20.3%	5.5%	-29.4%	-35.0%	-0.7%
CCOC(=O)c1c(C)[nH]c(C(=O)Cn2c(=O)c3c(ncn3CC)n(Cc3ccccc3)c2=O)c1C	8.28µM*	10.4µM*	-10.7%	113.9%	-13.2%	-14.7%
O=C(NC1CCC(O)CC1)c1ccc(-c2ccc([N+](=O)[O-])cc2)o1 (stereo not drawn)	20.3%	15.6%	-13.7%	-7.3%	1.41µM*	-0.9%
COc1ccc(C2=NOC(Cn3nc(-c4ccccc4)cc3C(=O)NCc3ccc(C)cc3)C2)cc1 (stereo not drawn)	x	x	x	-14.5%	x	2.7%
Cc1cccc(CN2CCC(C(=O)Nc3ccc(Oc4cccnc4)cc3)CC2)c1	13.1µM*	13.9%	-4.2%	15.3%	0.0%	-2.5%
COc1ccc(NC(=O)c2c(NCc3ccc(C)o3)sc3c2CCCCC3)c(OC)c1	x	x	-10.3%	x	2.82µM*	x
CSc1ccc(CNC(=O)C2CCCN(S(=O)(=O)N(C)c3ccc(F)cc3)C2)cc1 (stereo not drawn)	x	x	16.2%	x	-4.0%	x
CC(C)CNC(=O)C1C2C=CC(C2)C1C(=O)O (stereo not drawn)	1.5%	2.1%	-0.1%	-13.3%	-0.9%	0.6%
CCCCC(=O)O[C@H]1CC[C@H]2[C@@H]3CCc4cc(O)ccc4[C@H]3CC[C@]12C	u	u	-7.0%	-43.2%	-24.7%	-34.6%
